Assay outcomes from PubChem BioAssay.
mHTT CaM bind – mHTT-calmodulin interaction abrogation. P42858. inhibition, % at 15 µM. AID 1671202. AlphaScreen His-mHTT/GST-CaM binding, luminescence. actives 3.6% (n = 190,000);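 further: 0% = both proteins with DMSO and 100% = one protein alone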
Pf apPOL block – Pf-apPOL DNA polymerase inhibition; inhibition, % at 10 µM; AID 1794808; actives 0.25% (n = 210,000); Recombinant Pf-apPOL, molecular beacon fluorescence, 1.5 h
Active calls of the source: *; ! = a repeat was not active. The full list was thinned out, with hits kept by preference. No stated cut-off is given here; in the data, active means inhibition above about 50%; inactive means the rest.

Results for COc1ccc(C2CC(c3cccc(C)c3)=NN2C(=O)CN2CCOCC2)cc1 (centres undefined) ?
mHTT CaM bind: 65.7*; Pf apPOL block: -2.6

Results for Cc1ccc(C(=O)N2CCC(CC(=O)NCCCN(C)c3ccccc3)CC2)cc1 ?
mHTT CaM bind: 50.9*; Pf apPOL block: -4.2

How did COc1cc(-c2nc3n(n2)C(c2ccccc2)C2=C(CCCC2=O)N3)cc(OC)c1OC (centres undefined) do in these assays?
mHTT CaM bind: 52.4*; Pf apPOL block: -2.6

Results for O=C(c1cccc(Cl)c1)N1CCC(C(=O)N2CCN(Cc3ccccc3)CC2)CC1 ?
mHTT CaM bind: 10.0; Pf apPOL block: -0.4

How did O=[N+]([O-])c1cccc2c1NC(c1ccc(Br)cc1)C1CC=CC21 (centres undefined) do in these assays?
mHTT CaM bind: 82.0*; Pf apPOL block: 1.1

What do the screens show for `COCC(=O)Nc1ccc(Nc2ccc(-n3cccn3)nn2)cc1`?
mHTT CaM bind: 99.2*; Pf apPOL block: -1.5

How did COc1cccc(C2=NN(C(=O)CN(C)C(C)=O)C(c3ccc(F)cc3)C2)c1 (centres undefined) do in these assays?
mHTT CaM bind: 17.0; Pf apPOL block: -2.4

Results for O=c1cc(O)c2sc(Nc3ccc(F)cc3)nc2[nH]1 ?
mHTT CaM bind: 20.0; Pf apPOL block: 4.4

What do the screens show for `COC(=O)c1cnc2nc(C)ccc2c1Nc1ccc(C)c(Cl)c1`?
mHTT CaM bind: 77.7*; Pf apPOL block: -0.4

Results for OC[C@@H]1[C@@H](c2ccccc2)C(c2cccc(Cl)c2)=NN1c1ccccc1 ?
mHTT CaM bind: 59.4*; Pf apPOL block: -6.4

How did CCCc1cc(=O)n2[nH]c(C)c(-c3ccccc3)c2n1 do in these assays?
mHTT CaM bind: 4.9; Pf apPOL block: 1.2

How did Cc1cc(Cl)ccc1N(CC(=O)Nc1ccc(F)cc1)S(C)(=O)=O do in these assays?
mHTT CaM bind: -1.6; Pf apPOL block: -5.3

Results for CCOC(=O)c1ccccc1NC(=O)CSc1ccc(-c2ccc3c(c2)OCO3)nn1 ?
mHTT CaM bind: -14.3; Pf apPOL block: -4.8

What do the screens show for `COc1ccccc1C(=O)Nc1ccc2nc(N3CCN(C)CC3)cc(C)c2c1`?
mHTT CaM bind: 0.0; Pf apPOL block: -7.3

What do the screens show for `Cc1[nH]c2ccccc2c1C(Nc1ccccn1)c1ccc([N+](=O)[O-])cc1` (centres undefined)?
mHTT CaM bind: 97.1*; Pf apPOL block: -1.1

What do the screens show for `O=C1C(N2CCCC2)=C(N2CCN(S(=O)(=O)c3ccccc3)CC2)C(=O)c2ccccc21`?
mHTT CaM bind: 80.0*; Pf apPOL block: -4.3

How did COc1cccc(C(=O)N2CCc3c(c(C(=O)NCc4ccc(F)cc4)nn3C)C2)c1 do in these assays?
mHTT CaM bind: 86.0*; Pf apPOL block: -13.9

What do the screens show for `CC(C)(C)c1ccc(O)c(N=C/C=C/c2ccc([N+](=O)[O-])cc2)c1`?
mHTT CaM bind: 31.0; Pf apPOL block: -4.7

How did c1coc(-c2nc3sc(-c4ccco4)nc3s2)c1 do in these assays?
mHTT CaM bind: 100.2*; Pf apPOL block: -17.6

How did Cn1c(=N)n(CC(O)c2ccc(Cl)c(Cl)c2)c2ccccc21 (centres undefined) do in these assays?
mHTT CaM bind: 3.0; Pf apPOL block: -5.4

What do the screens show for `CCOc1ccccc1NC(=O)c1c(NCc2ccccn2)sc2c1CCCCC2`?
mHTT CaM bind: 73.0*; Pf apPOL block: -21.8

What do the screens show for `O=[N+]([O-])c1cnc(NCc2cccnc2)c([N+](=O)[O-])c1`?
mHTT CaM bind: 8.0; Pf apPOL block: 0.2

Results for O=C(C1CCN(Cc2ccccc2F)CC1)N1CCOCC1 ?
mHTT CaM bind: -6.3; Pf apPOL block: 6.3

Results for Cn1c(C(=O)N2CCOCC2)cc2c1CCN(Cc1ccccc1)C2 ?
mHTT CaM bind: 1.4; Pf apPOL block: -1.2

How did O=C(CSc1ncc(-c2ccc(Br)cc2)[nH]1)Nc1ccc(F)cc1F do in these assays?
mHTT CaM bind: 32.0; Pf apPOL block: -3.3

How did COCCN=C1Nc2ccccc2NC12CCCN(C(=O)c1ccc(C)c(F)c1)C2 (centres undefined) do in these assays?
mHTT CaM bind: 48.0; Pf apPOL block: -3.0

Results for CCc1c(C)c(C#N)c2nc3ccccc3n2c1NCCCN(CC)CC ?
mHTT CaM bind: -2.0; Pf apPOL block: 81.9*

Results for COc1ccc(OC)c(/C=C/c2ccc3cccc(O)c3n2)c1 ?
mHTT CaM bind: 36.0; Pf apPOL block: 2.3

What do the screens show for `CC(C)CN1CCN(C(=O)C2CCCN(c3cnn(C)c(=O)c3)C2)CC1` (centres undefined)?
mHTT CaM bind: 1.0; Pf apPOL block: -3.4

What do the screens show for `Cc1ccc(NC(=O)c2cc(N3CCOCC3)c3cc(C)ccc3n2)cc1`?
mHTT CaM bind: -8.7; Pf apPOL block: -1.3

What do the screens show for `CC(NC(=O)c1cc2c(=O)n3ccccc3nc2n(CCc2ccccc2)c1=N)c1ccccc1` (centres undefined)?
mHTT CaM bind: 24.0; Pf apPOL block: -6.5

What do the screens show for `CC1CCCN(c2nc(-c3ccc([N+](=O)[O-])cc3)nc3ccccc23)C1` (centres undefined)?
mHTT CaM bind: 59.7*; Pf apPOL block: -0.4

Results for COc1cccc(NC(=O)Cn2c(-c3ccccc3F)nc3ccccc3c2=O)c1 ?
mHTT CaM bind: 4.0; Pf apPOL block: -0.9

Results for CCN1CCN(CC(O)CN2CCn3c4c(c5cc(C)ccc53)CCCC42)CC1 (centres undefined) ?
mHTT CaM bind: 31.8; Pf apPOL block: -2.7

What do the screens show for `Cc1ccc(-c2nc(C(=O)NCCc3ccccc3)cs2)n1C`?
mHTT CaM bind: 98.7*; Pf apPOL block: 1.1

What do the screens show for `O=c1/c(=C/c2cccc(Cl)c2)sc2nc(-c3cccs3)nn12`?
mHTT CaM bind: 4.0; Pf apPOL block: -0.5

Results for CCOc1ccc(C2(c3ccc(O)cc3)CCCCC2)cc1 ?
mHTT CaM bind: 85.7*; Pf apPOL block: -2.4

Results for O=c1oc2cc3occ(-c4ccc(F)cc4)c3cc2c2c1CCCC2 ?
mHTT CaM bind: -3.0; Pf apPOL block: 3.2

How did CCCCOc1ccc(C(=O)N(c2ccc(C)c(Cl)c2)C2C=CS(=O)(=O)C2)cc1 (centres undefined) do in these assays?
mHTT CaM bind: 63.7*; Pf apPOL block: -2.0

Results for CC(=O)N1CCc2cc(Br)cc(S(=O)(=O)NCCC(C)C)c21 ?
mHTT CaM bind: 8.0; Pf apPOL block: -1.8

What do the screens show for `Cc1cccc(C(=O)NC(Nc2cccc([N+](=O)[O-])c2)C(Cl)(Cl)Cl)c1` (centres undefined)?
mHTT CaM bind: 11.0; Pf apPOL block: 2.4

Results for OC(COCC1CC2CCC1C2)CN1CCc2ccccc2C1 (centres undefined) ?
mHTT CaM bind: -1.8; Pf apPOL block: -0.3

How did CC(C#N)C(C)(O)c1ccccc1 (centres undefined) do in these assays?
mHTT CaM bind: -3.7; Pf apPOL block: -2.8

What do the screens show for `Cc1c(N)n[nH]c1-c1cccs1`?
mHTT CaM bind: -2.2

What do the screens show for `COc1cc(Br)ccc1NC(=O)CSc1ccccn1`?
mHTT CaM bind: -1.0; Pf apPOL block: -10.9

Results for Cc1cc(C)c(-c2[nH]ncc2-c2nc3ccccc3s2)c(O)c1 ?
mHTT CaM bind: 85.5*; Pf apPOL block: -10.0

Results for OC(CN1CCN(C/C=C/c2ccccc2)CC1)Cn1c2ccccc2c2ccccc21 (centres undefined) ?
mHTT CaM bind: 99.8*; Pf apPOL block: 2.1

How did O=C(CN(c1ccc([N+](=O)[O-])cc1)S(=O)(=O)c1ccccc1)NC1CCCC1 do in these assays?
mHTT CaM bind: 4.9; Pf apPOL block: 3.5

Results for CC(C)(C)C(=O)Nc1cccc(C(=O)NN)c1 ?
mHTT CaM bind: -5.7; Pf apPOL block: -5.5

What do the screens show for `CC(=NCc1ccccc1)C1=C(O)CC(C)(C)CC1=O`?
mHTT CaM bind: -4.3; Pf apPOL block: -2.8

What do the screens show for `COc1cccc(OCc2noc(-c3cccc(Cl)c3)n2)c1`?
mHTT CaM bind: -43.4; Pf apPOL block: -0.7

How did C=CCN1C(=O)NC(=O)/C(=C/c2ccc(-c3ccc([N+](=O)[O-])cc3C)o2)C1=O do in these assays?
mHTT CaM bind: 5.0; Pf apPOL block: 2.9
